Source: PubChem BioAssay (NCATS)
Several values for one entry are separate records, joined by “and”; a condition that tells them apart may be missing. Equal values may be shown once. Inconclusive results are not listed. Unmarked numbers belong to inactive results. Activity calls are given as the source filed them. Calls come from the whole dose curve; as a rule, active = well fitted cell-killing curve with a large enough effect; inconclusive = small, poorly fitted or top-dose-only effect; inactive = flat fitted curve, though single readings scatter.

test: Cellular viability qHTS for adrenocortical cancer (ACC) cell line NCI-H295R (AID 1963990); conditions: CellTiter-Glo ATP luminescence, 48 h; series mostly up to 46.1 µM; activity change, negative = viability loss: at the top concentration; note: nearly all actives have a fitted effect of over 60% in size;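 for activity change, negative = viability loss: 0% = DMSO only wells and -100% = full killing with cytotoxic reference compound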
Method in brief: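 IC50 and maximal efficacy derive from four-parameter logistic modelling of titration curves, with reads scaled between DMSO-only wells (0%) and doxorubicin hydrochloride (100% inhibition). Compounds spanned up to 46 uM over 48 h.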
Potency is the fitted concentration of half-maximal effect.

Compound | activity change, negative = viability loss | Potency
CNC(C)(C)Cc1ccccc1 | -0.776% | 
NCCc1cc(O)c(O)cc1O | -8.94% | 
COc1ccc(C(=O)N2CCCC2=O)cc1 |  | inactive
COP(=O)(OC)C(O)C(Cl)(Cl)Cl (stereo not drawn) | -18.7% | 
CN(C)NC(=O)CCC(=O)O | -2.68% | 
CCOP(=S)(OCC)Oc1cc(C)nc(C(C)C)n1 | -14.9% | 
CC1(C)CC(O)CC(C)(C)N1O | -20.6% | 
CCCN1CCO[C@@H]2c3cc(O)ccc3OC[C@H]21 | -1.59% | 
CCN(C(C)=O)c1cccc(-c2ccnc3c(C#N)cnn23)c1 | 0.476% | 
Oc1cc(Cl)ccc1Oc1ccc(Cl)cc1Cl |  | 3.16 µM (active) and 18.4 µM (active)
COc1cc(CC(C)N)cc(OC)c1OC (stereo not drawn) | -13.3% [at 92.7 µM] | 
Cc1ccc2c(c1)C1CN(C)CCC1N2 (stereo not drawn) | -27.1% [at 20 µM] | 
C[C@@H]1CN(Cc2ccc(F)cc2)CCN1C(=O)COc1ccc(Cl)cc1NC(N)=O |  | 20 µM (active)
C/C=C(/C)C(=O)O[C@H]1C(C)=C2[C@H]([C@@H]1OC(=O)CCCCCCC)[C@@](C)(OC(C)=O)C[C@H](OC(=O)CCC)[C@@]1(O)[C@H]2OC(=O)[C@@]1(C)O |  | 1.78 µM (active)
OC(O)C(Cl)(Cl)Cl | -5.6% | 
COc1ccc(OC)c(CC(C)N)c1 (stereo not drawn) | -19.1% [at 92.7 µM] | 
ClC1=C(Cl)C2(Cl)C(CBr)CC1(Cl)C2(Cl)Cl (stereo not drawn) | 2.3% | 
COP(=S)(OC)Oc1ccc(SC)c(C)c1 | -7.38% | 
CC(C)(C)NC[C@H](O)c1ccc(O)cc1Cl | -10.5% | 
O=C(NC(O)C(Cl)(Cl)Cl)NC(O)C(Cl)(Cl)Cl (stereo not drawn) | 4.33% | 
COc1cc(C)[nH]c(=O)c1CNC(=O)c1c(C)n([C@H](C)C2CCOCC2)c2ccccc12 | -1.15% | 
Cn1c(COP(=O)(NCCBr)NCCBr)cnc1[N+](=O)[O-] | -28.4% | 
COC12C(COC(N)=O)C3=C(C(=O)C(C)=C(N)C3=O)N1CC1C2N1C (stereo not drawn) |  | 15.8 µM (active)
